From PubChem BioAssay (EPA / NIEHS) come the findings set out here.

Calls of active or inactive are those of the source. How the source made its calls: active means hit-call score of the fitted dose curve at least 0.9, where 1 is the maximum; inactive means score below 0.9.

Read-out in the experiment: ABC Transporter (ABCB1), ABCB1 (gene 5243)
Kind of experiment: LTEA_HepaRG_ABCB1: Life Technologies and Expression Analysis (LTEA) Assay for ABC Transporter (ABCB1) using HepaRG (AID 2283460). The following applies: mRNA level, 48 h; actives raise or lower the signal. The method, then: LTEA_HepaRG is a cell based, multiplexed-readout assay that uses HepaRG, a human liver cell line, with measurements taken at 48 hours after chemical dosing on a 96-well plate.LTEA_HepaRG_ABCB1 is one of 102 assay component(s) measured in the LTEA HepaRG cell culture assay. It is a marker of Steatosis/NR mediated transport.Data from the assay component LTEA_HepaRG_ABCB1 was analyzed into 1 endpoint. This assay endpoint, LTEA_HepaRG_ABCB1, was analyzed with bidirectional fitting relative to DMSO as the negative control and baseline of activity. Using a type of inducible reporter, measures of mRNA induction for gain or loss-of-signal activity can be used to understand regulation of transcription factor activity. To generalize the intended target to other relatable targets, this assay endpoint is annotated to the transporter intended target family, where the subfamily is ABC transporter.
A total of 1060 chemcials from the ToxCast library were tested in eight-point concentration-response experiments. Cell culture and cytotoxicity assays were conducted at Thermo Fisher Scientific's Custom Services facility (Madison, WI). A single lot of human HepaRG cells (Thermo Fisher Scientific, Frederick, MD) was used for the cell culture experiments. 96-well format collagen type I coated plates of human HepaRG cells were prepared using established methods. Briefly, cryopreserved HepaRG cells were thawed, plated at a density of approximately 100,000 cells/well in HepaRG Thaw, Plate, and General Purpose media (HPRG770, Thermo Fisher Scientific), and incubated for 48 hours. 0.5% DMSO was selected as vehicle control to balance the requisite need of DMSO in HepaRG cultures to maintain differentiation (for example, baseline metabolism, proportions of hepatocytes vs. cholangiocytes), while enabling further hepatic receptor pathway activation (for example, PXR and CAR) in response to chemical exposure. 48 hours after plating, the culture medium was replaced with HepaRG Serum-Free Incudtion Media. Cells were exposed to each test chemical in duplicate and maintained in CO2 incubators for another 48 hours. Chemical plates were thawed to room temperature and 200x concentrations of treatment groups were prepared. 8-point conentration-reponse curves were made with the highest exposure at 100 uM, followed by half-log dilutions, all in 0.5% DMSO. Each test plate contained variouse controls, induction positive controls (1mM phenobarbital), cytotoxicity positive controls ([…] aflatoxin B1), vehicle controls (0.5% DMSO), and total lysis controls (0.5% DMSO). Cell morphology images were taken using an Essen IncuCyte FLR automated microscope, with six 96-well plates imaged in about 24 minutes. Images were captured and exported and JPEG files. Spent culture media was transfered to black-well plates for the LDH assay, and remaining media was sorted at -80 C for later use. Cells were treated with RLT buffer and frozen until shipped for gene expression analysis. Total RNA was isolated from the cell suspension in 75 uL of Buffer RLT (Qiagen, Germantown, MD 20874) by Quintiles/Expression Analysis (Durham, NC) using a custom isolation procedure. Total RNA from each plate well was transferred to a preamplification plate. Fluidigm's 96.96 Dynamic ArrayTM (Fluidigm, Amsterdam, the Netherlands) technology was used for gene expression analyses by quantitative reverse transcription polymerase chain reaction (qRT-PCR, performed by Quintiles/Expression Analysis, Durham, NC)89. Standard TaqManTM Assays (Applied Biosystems/ThermoFisher Scientific, Foster City, CA) were used to assess the expression of 93 genes selected based on their selectivity and sensitivity to important hepatic receptors known to be modulated by environmental chemicals; importance in human hepatocyte functionality; and hepatotoxicity. […]
Consider `O=C(O)C(F)(F)C(F)(F)C(F)(F)C(F)(F)C(F)(F)F`, for which the molecule was called inactive.
As for `O=C(NC(=O)c1c(F)cccc1F)Nc1cc(Cl)c(OC(F)(F)C(F)F)c(Cl)c1`, the result was inactive.
In the case of `C1CC2OC2CC1C1CO1` (stereo not given), the molecule was called inactive.
Take `Cc1cccc([N+](=O)[O-])c1`: the outcome was inactive.
As for `ClC1=C(Cl)[C@]2(Cl)[C@@H]3[C@@H](Cl)[C@H]4O[C@H]4[C@@H]3C1(Cl)C2(Cl)Cl`, the AC50 was 6.62 µM (active).
As for `O=NN(c1ccccc1)c1ccccc1`, the outcome was inactive.
For `Oc1ccc(Cl)cc1Cl`, the outcome was inactive.
Still for that read-out and setting: with `CC1=C2C[C@H]3[C@@H](CC=C4C[C@@H](O)CC[C@@]43C)[C@@H]2CC[C@]12O[C@@H]1C[C@H](C)CN[C@H]1[C@H]2C` the entry was “inactive”.
Take `Nc1ccc(-c2ccc(N)cc2)cc1`: the AC50 is 0.0737 µM (active).
As to `O=C(N[C@H]1CN2CCC1CC2)c1cc2ccoc2cn1`, the call was inactive.
On the same count and under the same terms, with `CCCCCCCCCc1ccc(O)cc1` the entry was “inactive”.
The same measure, in the same setting: to `CCSC(=O)N(CC)C1CCCCC1` belongs “inactive”; to `CCC(=O)O[C@H]1CC[C@H]2[C@@H]3CCC4=CC(=O)CC[C@]4(C)[C@H]3CC[C@]12C`, “inactive”.
As for `ClC1=C(Cl)[C@]2(Cl)[C@@H]3[C@H]4C[C@H]([C@@H]5O[C@H]45)[C@@H]3[C@@]1(Cl)C2(Cl)Cl`, the call was inactive.
With `Clc1ccc(C(c2ccccc2Cl)C(Cl)(Cl)Cl)cc1` (stereo not given), the concentration at half-maximal activity (AC50) was 16.9 µM (active).
`Cc1ccccc1O`: the result was inactive.
Regarding `C[C@]12CCC(=O)C=C1CC[C@@H]1[C@@H]2CC[C@]2(C)C(=O)CC[C@@H]12`, the AC50 was 17.1 µM (active).
Consider `C[C@]12CCC(=O)C=C1CC[C@@H]1[C@@H]2CC[C@@]2(C)[C@H]1CC[C@]2(C)O`, for which the half-maximal activity concentration (AC50) was 5.73 µM (active).
The same measure, in the same setting: with `N#Cc1ccc(N(CC(N)=O)CC(F)(F)F)cc1C(F)(F)F` the figure was 9.92 µM (active).
Consider `CCCCCCOC(=O)c1ccccc1C(=O)OCCCCCC`, for which the outcome was inactive.
Take `Clc1ccc(Cl)cc1`: the outcome was inactive.
For the molecule `Cc1ccccc1[N+](=O)[O-]`, the molecule was called inactive.
Still for that read-out and setting: to `C=CC(N)=O` belongs “inactive”.
Still for that read-out and setting: with `Nn1cnnc1` the entry was “inactive”; with `CCOCCOC(C)=O`, “inactive”.
For `Oc1c(Cl)c(Cl)c(Cl)c(Cl)c1Cl`, the AC50 was 2.1 µM (active).
As for `c1ccc(-c2ccccc2)cc1`, the result was inactive.
For `CC(C)(O)C(=O)Nc1ccc([N+](=O)[O-])c(C(F)(F)F)c1`, the result was inactive.
The same measure, in the same setting: to `CC(C)(c1ccccc1)c1ccc(O)cc1` belongs “inactive”.
For the molecule `O=C(O)C(F)(F)C(F)(F)C(F)(F)C(F)(F)C(F)(F)C(F)(F)C(F)(F)C(F)(F)C(F)(F)F`, the AC50 is 85.1 µM (active).
Take `Clc1ccc(C(Cl)(Cl)Cl)cc1`: the result was inactive.
Still for that read-out and setting: with `c1cc2ccc3cccc4ccc(c1)c2c34` the entry was “inactive”; with `CCNc1nc(NC(C)C)nc(SC)n1`, “inactive”.
Consider `CCOC(=O)C(O)(c1ccc(Cl)cc1)c1ccc(Cl)cc1`, for which the AC50 is 73 µM (active).
Consider `CC(C)C(=O)OCC(C)(C)C(OC(=O)C(C)C)C(C)C` (stereo not given), for which the molecule was classed as inactive.
Regarding `CC(c1ccc(O)cc1)(c1ccc(O)cc1)c1ccc(O)cc1`, the AC50 is 72.9 µM (active).
With `Cc1cc2c3c(c1)C(c1ccccc1)=N[C@@H](NC(=O)c1ccncc1)C(=O)N3CC2`, the AC50 is 5.26 µM (active).
As to `COc1ccc(O)c(C(C)(C)C)c1`, the molecule was called inactive.
As for `CCC(C)c1cc([N+](=O)[O-])cc([N+](=O)[O-])c1O` (stereo not given), the AC50 is 1.39 µM (active).
The same measure, in the same setting: to `ClC(Cl)=C(c1ccc(Cl)cc1)c1ccc(Cl)cc1` belongs 23.2 µM (active).

For orientation: AC50 means the concentration at which the activity in the assay is half-maximal.
